Records with an inconclusive call do not appear. Active and inactive are the calls of the source. Unless noted, calls follow the shape of the dose curve; as a rule, active = well fitted curve in the direction sought with a large enough effect in the repeat runs; inconclusive = weak or mixed curves; inactive = no such curve, though single readings can be large; an effect the other way counts as inactive or inconclusive.
Key:
[1] = qHTS assay to identify small molecule agonists of the peroxisome proliferator-activated receptor delta (PPARd) signaling pathway - cell viability counter screen (AID 743211); also: nearly all actives have a fitted effect of over 55% in size
Outline: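 qHTS cell viability: PPARd-bla HEK293H; 17 h cpd, 37C; CellTiter-Glo, luminescence at 30 min RT.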

[2] = molecular target: Peroxisome proliferator-activated receptor delta (Homo sapiens) (UniProt Q03181); test: qHTS assay to identify small molecule agonists of the peroxisome proliferator-activated receptor delta (PPARd) signaling pathway (AID 743212; calls by dose curve)
Outline: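 Quantitative high-throughput agonist screen in a HEK293H beta-lactamase reporter line under UAS control. Compounds in DMSO, at 37 C. Fluorescence read after 2 h with FRET substrate at room temperature.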

[3] = qHTS assay to identify small molecule antagonists of the peroxisome proliferator-activated receptor delta (PPARd) signaling pathway - cell viability counter screen (AID 743213); also: nearly all actives have a fitted effect of over 50% in size
Outline: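 Agonist-stimulated (L165041, 300 nM final) HEK293H PPARd UAS-bla cells are exposed to compounds for 17 h at 37 C, and ATP-based luminescence (CellTiter-Glo) from the same wells reports cytotoxicity.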

[4] = molecular target: Peroxisome proliferator-activated receptor delta (Homo sapiens) (UniProt Q03181); test: qHTS assay to identify small molecule antagonists of the peroxisome proliferator-activated receptor delta (PPARd) signaling pathway (AID 743215; active = well fitted inhibition curve with a large enough effect in the signal ratio in the repeat runs, not every such curve was filed as active; the % refers to the signal ratio; also: series mostly up to about 62 µM)
Outline: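 PPARd UAS-bla HEK293H cells were pre-incubated 5 h at 37 C, then given test compounds in DMSO plus agonist L165041 (300 nM final). After 17 h at 37 C, beta-lactamase FRET substrate was added; fluorescence read after 2 h at room temperature.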

[5] = molecular target: Bile acid receptor (Homo sapiens) (UniProt Q96RI1); test: qHTS assay to identify small molecule antagonists of the farnesoid-X-receptor (FXR) signaling pathway (AID 743217; active = well fitted inhibition curve with a large enough effect in the signal ratio in the repeat runs, not every such curve was filed as active; the % refers to the signal ratio)
Outline: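 FXR-UAS-bla HEK 293T cells pre-incubated 5 h at 37 °C, then exposed to compounds with chenodeoxycholic acid (50 uM final) for 16 h at 37 °C. Beta-lactamase reporter read by LiveBLAzer B/G FRET substrate fluorescence after 2 h at room temperature.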

[6] = qHTS assay to identify small molecule agonists of the farnesoid-X-receptor (FXR) signaling pathway - cell viability counter screen (AID 743218); also: nearly all actives have a fitted effect of over 45% in size
Outline: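 FXR-UAS-bla HEK 293T cells, plated 5 h at 37 C, were exposed to compounds for 16 h at 37 C. CellTiter-Glo was then added to the same wells as the bla readout; luminescence read after 30 min at room temperature.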

[7] = molecular target: Bile acid receptor (Homo sapiens) (UniProt Q96RI1); test: qHTS assay to identify small molecule agonists of the farnesoid-X-receptor (FXR) signaling pathway (AID 743220; active = well fitted activation curve with a large enough effect in the signal ratio in the repeat runs, not every such curve was filed as active; the % refers to the signal ratio)
Outline: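 Beta-lactamase reporter under UAS control in GeneBLAzer FXR HEK 293T cells (5000/well) measured with LiveBLAzer FRET substrate after 2 h at room temperature. Compound exposure lasted 16 h at 37C.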

[8] = qHTS assay to identify small molecule antagonists of the farnesoid-X-receptor (FXR) signaling pathway - cell viability counter screen (AID 743221; active = well fitted cell-killing curve with a large enough effect in the repeat runs, not every such curve was filed as active; also: nearly all actives have a fitted effect of over 50% in size)
Outline: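 After a 5 h settling period, FXR-bla HEK 293T cells receive compound and chenodeoxycholic acid (50 uM final) and incubate 16 h at 37 C; CellTiter-Glo luminescence, read after 30 min at room temperature, reports cell viability.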

[9] = molecular target: Vitamin D3 receptor (Homo sapiens) (UniProt P11473); test: qHTS assay to identify small molecule agonists of the vitamin D receptor (VDR) signaling pathway (AID 743222; calls by dose curve)
Outline: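 VDR-bla cells were plated 4 h at 37C/5% CO2, then exposed to compounds in DMSO for 16 h. After LiveBLAzer B/G FRET substrate addition and 2 h at room temperature, beta-lactamase reporter fluorescence was read.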

[10] = molecular target: Vitamin D3 receptor (Homo sapiens) (UniProt P11473); test: qHTS assay to identify small molecule antagonists of the vitamin D receptor (VDR) signaling pathway (AID 743223; active = well fitted inhibition curve with a large enough effect in the signal ratio in the repeat runs, not every such curve was filed as active; the % refers to the signal ratio)
Outline: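 Reporter line VDR-bla; stimulus 1alpha,25-(OH)2 vitamin D3, 3 nM final; compound co-addition, 16 h 37C/5% CO2; LiveBLAzer B/G substrate 2 h RT; fluorescence intensity.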

Measured: Potency

Sequence of Bile acid receptor (Homo sapiens) (Q96RI1 whole entry, looked up): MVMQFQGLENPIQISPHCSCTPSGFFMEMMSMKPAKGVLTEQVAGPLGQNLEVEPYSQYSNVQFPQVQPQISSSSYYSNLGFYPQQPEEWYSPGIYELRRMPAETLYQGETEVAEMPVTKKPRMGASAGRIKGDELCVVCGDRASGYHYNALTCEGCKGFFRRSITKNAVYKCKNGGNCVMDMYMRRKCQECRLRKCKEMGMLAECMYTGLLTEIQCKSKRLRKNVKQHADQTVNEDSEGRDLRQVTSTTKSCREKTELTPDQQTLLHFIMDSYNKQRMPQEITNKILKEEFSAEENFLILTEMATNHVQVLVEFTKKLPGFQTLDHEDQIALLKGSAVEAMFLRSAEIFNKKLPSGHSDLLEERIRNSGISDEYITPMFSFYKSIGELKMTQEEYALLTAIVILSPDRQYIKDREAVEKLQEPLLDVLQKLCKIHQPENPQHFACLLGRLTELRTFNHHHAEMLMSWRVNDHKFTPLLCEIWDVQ
Sequence of Peroxisome proliferator-activated receptor delta (Homo sapiens) (Q03181 whole entry, looked up): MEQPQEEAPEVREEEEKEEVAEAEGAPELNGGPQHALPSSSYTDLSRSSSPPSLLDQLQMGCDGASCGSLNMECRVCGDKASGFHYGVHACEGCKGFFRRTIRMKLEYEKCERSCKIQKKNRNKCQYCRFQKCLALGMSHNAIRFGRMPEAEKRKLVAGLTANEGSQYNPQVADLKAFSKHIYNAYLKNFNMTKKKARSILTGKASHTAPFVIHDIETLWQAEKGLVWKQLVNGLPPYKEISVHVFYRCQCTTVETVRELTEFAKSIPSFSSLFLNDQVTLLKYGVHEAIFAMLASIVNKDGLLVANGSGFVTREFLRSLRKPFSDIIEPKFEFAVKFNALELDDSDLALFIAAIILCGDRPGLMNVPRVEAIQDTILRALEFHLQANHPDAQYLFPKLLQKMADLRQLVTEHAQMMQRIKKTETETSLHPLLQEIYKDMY
Sequence of Vitamin D3 receptor (Homo sapiens) (P11473 whole entry, looked up): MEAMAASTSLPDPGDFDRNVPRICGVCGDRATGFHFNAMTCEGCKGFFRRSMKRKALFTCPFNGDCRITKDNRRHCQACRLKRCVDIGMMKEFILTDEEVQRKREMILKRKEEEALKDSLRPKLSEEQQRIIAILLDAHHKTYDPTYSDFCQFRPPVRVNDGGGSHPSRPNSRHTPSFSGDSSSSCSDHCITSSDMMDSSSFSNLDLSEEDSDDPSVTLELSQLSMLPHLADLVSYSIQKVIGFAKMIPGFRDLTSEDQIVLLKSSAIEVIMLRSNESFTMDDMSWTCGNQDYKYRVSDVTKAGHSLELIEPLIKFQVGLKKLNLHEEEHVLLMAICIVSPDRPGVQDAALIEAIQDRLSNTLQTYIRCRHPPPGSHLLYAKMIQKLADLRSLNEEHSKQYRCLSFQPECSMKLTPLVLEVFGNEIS

Nc1cccc(Cl)c1
inactive: all assays above

FC(F)(F)c1ccc(Cl)cc1
not listed: [9]
inactive: all other assays above

Cc1cccc(N)c1C
not listed: [9]
inactive: all other assays above

CC(C)CCCCCCOC(=O)c1ccccc1C(=O)OCCCCCCC(C)C
not listed: [9]
inactive: all other assays above

COP(=S)(OC)SCN1C(=O)c2ccccc2C1=O
not listed: [9] | [10]
inactive: all other assays above

Cc1cc(O)ccc1Cl
inactive: all assays above

OCc1ccco1
not listed: [9]
inactive: all other assays above

Nc1cc(Cl)cc(Cl)c1
inactive: all assays above

N#CN=C(N)N
not listed: [9]
inactive: all other assays above

O=C(O)C1C(C(=O)O)C2(Cl)C(Cl)=C(Cl)C1(Cl)C2(Cl)Cl (configuration not stated)
not listed: [9] | [10]
inactive: all other assays above

ClCCOCCCl
not listed: [9] | [10]
inactive: all other assays above

CC(=O)C1CCOC1=O (configuration not stated)
not listed: [9]
inactive: all other assays above

C[C@H]1C(=O)O[C@@H]2CCN3CC=C(COC(=O)[C@](C)(O)[C@]1(C)O)[C@H]23
not listed: [9]
inactive: all other assays above

COC(=O)Nc1cccc(OC(=O)Nc2cccc(C)c2)c1
not listed: [9] | [10]
inactive: all other assays above

C=CC(=O)OCCCCCC(C)C
not listed: [9]
inactive: all other assays above

C=CCN=C=S
inactive: all assays above

Nc1ncc([N+](=O)[O-])s1
not listed: [9]
inactive: all other assays above

CCCCC(CC)C(=O)Cl (configuration not stated)
not listed: [9] | [10]
inactive: all other assays above

CCCOC(=O)c1ccccc1C(=O)OCCC
not listed: [9] | [10]
inactive: all other assays above

O=C(O)CCCc1ccc(N(CCCl)CCCl)cc1
inactive: all assays above

CNC(=O)O/N=C/C(C)(C)S(C)=O (configuration not stated)
not listed: [9]
inactive: all other assays above

Cl[C@H]1OCCO[C@@H]1Cl
not listed: [9] | [10]
inactive: all other assays above

CNC(=O)Oc1cccc2ccccc12
inactive: all assays above

CCOC(=O)CC(SP(=O)(OC)OC)C(=O)OCC (configuration not stated)
not listed: [9] | [10]
inactive: all other assays above

Cc1cccc(C)c1NC(=O)CN1CCCC1=O
not listed: [9] | [10]
inactive: all other assays above

CCOc1ccc(N)cc1
inactive: all assays above

CSc1nnc(C(C)(C)C)c(=O)n1N
not listed: [9]
inactive: all other assays above

Cc1cccc(C)c1N
not listed: [9] | [10]
inactive: all other assays above

Nc1nc(N)nc(NC2CC2)n1
not listed: [9] | [10]
inactive: all other assays above

[N-]=[N+]=CC(=O)OC[C@H](N)C(=O)O
inactive: all assays above

O=[N+]([O-])c1cc([As](=O)(O)O)ccc1O
not listed: [5] | [7]
inactive: all other assays above

CCSC(=O)N1CCCCCC1
not listed: [5] | [7]
inactive: all other assays above

Cc1ccc(O)c(C)c1
inactive: [1] | [2] | [3] | [4] | [6] | [8]

CN1C(=O)CCS(=O)(=O)C1c1ccc(Cl)cc1 (configuration not stated)
not listed: [5] | [7]
inactive: all other assays above

CC[N+](=O)[O-]
not listed: [5] | [7]
inactive: all other assays above

CCNc1nc(Cl)nc(NC(C)C)n1
not listed: [5] | [7] | [9]
inactive: all other assays above

Clc1cnc(Oc2ccc(Oc3ncc(Cl)cc3Cl)cc2)c(Cl)c1
not listed: [6]
inactive: all other assays above

O=[N+]([O-])c1ccc(Cl)c(Cl)c1
not listed: [9]
inactive: all other assays above

CN(C)CCC#N
not listed: [5] | [7] | [9]
inactive: all other assays above

Reference: PubChem BioAssay (Tox21)
